# Keap1-Nrf2 PPI = Keap1-Nrf2 protein-protein interaction inhibitors, primary screen, biochemical, fluorescence polarization, single point; Keap1 Kelch-Nrf2 peptide fluorescence polarization, 1536-well; actives 0.15% (n = 340,000); inhibition, % at 9.4 µM; Kelch-like ECH-associated protein 1 (Homo sapiens), Q14145; in the data active = inhibition above about 12%; inconclusive = no clear call, values can overlap the other calls; inactive = below about 7.3%;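 also: human Keap1 Kelch domain with fluorescein labeled Nrf2 9mer peptide probe; 0% = neutral control wells and 100% = peptide positive control; higher means more block of Keap1 binding to Nrf2 peptide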
# NSD2 HMT inh = NSD2 histone methyltransferase inhibitors, primary screen, biochemical, AlphaScreen, single concentration, set 2; Histone-lysine N-methyltransferase NSD2 (Homo sapiens), O96028; inhibition, % at 12.5 µM; NSD2 peptide methylation, 120 min; actives 0.54% (n = 310,000); in the data active = inhibition above about 50%
# N-glyco inh = increase of ERlucT glycosylation luciferase signal, primary screen, N-linked glycosylation inhibitor project, D54 ERlucT cells, luminescence, set 2. AID 588692, 2011. actives 0.23% (n = 360,000). D54 ERlucT glycosylation luciferase reporter, 24 h; percent of 100 nM tunicamycin response. reporter increase, % at 12.5 µM;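 active = mean luciferase reporter signal, scaled so untreated is 0 and the glycosylation-blocking control 100, at or above a set limit in every replicate; inconclusive = mean reaches the limit but not every replicate does; inactive = mean below the limit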;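 also: luciferase carries N-glycosylation sites so blocking glycosylation raises the light; 0% = median of neutral control wells and 100% = median of 100 nM tunicamycin wells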
# CASP6 VEID inh = human caspase-6 inhibitors, primary screen, biochemical, VEID-R110 fluorescence, single point, set 2; purified caspase-6, Z-VEID-R110 cleavage fluorescence; inhibition, % at 12.5 µM; actives 0.53% (n = 350,000);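 active = mean inhibition across replicates at least about 35%, with every replicate also reaching that limit, limit read from the data; inconclusive = only one of the two criteria met; inactive = neither criterion met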;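 also: 0% = median of neutral control wells and 100% = no fluorescence left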
# Target sequence (P55212 24-179 limits assumed): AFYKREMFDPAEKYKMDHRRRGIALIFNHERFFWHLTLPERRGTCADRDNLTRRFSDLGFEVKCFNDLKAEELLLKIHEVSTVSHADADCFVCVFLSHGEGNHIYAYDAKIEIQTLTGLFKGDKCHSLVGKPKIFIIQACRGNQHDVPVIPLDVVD
# Target sequence (P55212 194-293 limits assumed): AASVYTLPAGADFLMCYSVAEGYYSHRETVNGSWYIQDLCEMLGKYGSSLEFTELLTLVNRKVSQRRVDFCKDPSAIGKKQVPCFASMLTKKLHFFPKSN
# HDAC3 inhib = HDAC3 deacetylase inhibitors, primary screen, biochemical, fluorescence, cell-free homogeneous; recombinant HDAC3, fluorogenic peptide/trypsin coupled; inhibition, % at 8.3 µM; actives 0.15% (n = 320,000); in the data active = inhibition above about 26%, passing the limit was not always enough; inconclusive = no clear call, values can overlap the other calls
# Target sequence (O15379 whole entry, looked up): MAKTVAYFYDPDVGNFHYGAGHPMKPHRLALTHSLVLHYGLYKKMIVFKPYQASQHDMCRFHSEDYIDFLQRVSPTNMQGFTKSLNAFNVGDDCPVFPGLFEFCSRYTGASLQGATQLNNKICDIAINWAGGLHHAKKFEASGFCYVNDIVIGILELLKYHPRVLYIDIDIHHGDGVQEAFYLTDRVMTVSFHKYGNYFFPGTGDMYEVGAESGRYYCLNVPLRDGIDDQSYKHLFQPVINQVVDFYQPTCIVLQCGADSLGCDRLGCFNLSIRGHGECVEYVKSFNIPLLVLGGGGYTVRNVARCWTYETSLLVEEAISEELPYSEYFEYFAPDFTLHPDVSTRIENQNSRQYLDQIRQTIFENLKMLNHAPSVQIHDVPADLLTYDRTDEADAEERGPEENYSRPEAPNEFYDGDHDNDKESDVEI
# C-LANA FP = inhibitors of KSHV C-LANA binding to DNA, primary screen, biochemical, fluorescence polarization, FAM-LBS DNA, MBP-C-LANA, single point; Kaposi's sarcoma herpesvirus LANA C-terminal domain (residues 932-1162) DNA binding; inhibition, % at 9 µM; actives 0.078% (n = 340,000); AID 504423, 2011;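 active = highest replicate inhibition at or above 60% at 9 µM, even if other replicates fall short; inactive = all replicates below 60% inhibition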;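 also: 0% = neutral control wells and 100% = 4 µM acridine orange control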
# The depositor's hits bear a star; ? = inconclusive; . = no result given; ! = not confirmed by another sample. This is a sample that favours compounds with a hit; in the whole collection about 1.1% have one here.
SMILES,Keap1-Nrf2 PPI,NSD2 HMT inh,N-glyco inh,CASP6 VEID inh,HDAC3 inhib,C-LANA FP
O=C(Nc1ccccc1C(F)(F)F)NC1(C(=O)N2CCOCC2)CCCCC1,-1.1,.,2.3,86.0*,.,3.3
O=C(CSc1nc2ccsc2c(=O)n1CC1CCC(C(=O)O)CC1)c1ccc(Cl)cc1 (stereo unspecified),3.5,-0.2,2.3,42.6*,5.3,1.0
CCCC(=O)NC(NC(=S)Nc1ccc(N=Nc2ccccc2)cc1)C(Cl)(Cl)Cl (stereo unspecified),2.9,9.4,30.3*,-3.1,-5.0,1.3
N#CC1=C2SCN(c3ccccc3)CN2C(=O)CC1c1c(Cl)cccc1Cl (stereo unspecified),-3.5,.,1.7,3.2,60.7*,-0.6
CC(=O)Oc1ccc2c(c1)Oc1cc(OC(C)=O)ccc1C21OC(=O)c2ccccc21,14.8*,.,-1.0,.,5.9,167.9*
Fc1ccc(/C=N/NC(=S)Nc2cccnc2)cc1,-9.8,0.0,0.7,48.2*,1.5,-0.5
O=C(COC(=O)c1ccc([N+](=O)[O-])o1)NC1CCCC1,4.6,4.8,1.0,10.2,0.3,1.0
C[C@H]1CN([C@@H](C)CO)C(=O)CCCn2cc(nn2)CO[C@@H]1CN(C)C(=O)CCC(F)(F)F,.,.,1.4,44.5*!,.,.
O=c1cc(-c2c(O)c3ccccc3n(Cc3ccccc3)c2=O)[nH][nH]1,-2.1,0.2,-4.4,55.6*,8.1,4.2
CN(C)C(=O)c1ccc(-c2ccc3c(c2)[C@@H]2[C@@H](CCN2S(=O)(=O)c2cn(C)cn2)[C@@H](CO)N3)cc1,.,.,.,0.7,.,.
O=C(O)CN1C(=O)/C(=C\c2cccc(OCc3ccc(Cl)cc3Cl)c2)SC1=S,4.2,33.7,-0.8,59.8*,10.7,11.9
CCN(CC)CCNC(=O)c1cc2c(-c3ccc(Cl)cc3)nn(C)c2s1,-1.5,.,36.0*,-13.7,.,-23.7
COCC(=O)N(C)C[C@H]1Oc2ncc(-c3ccc(F)cc3)cc2C(=O)N([C@@H](C)CO)C[C@@H]1C,.,.,.,-0.4,.,.
O=S(=O)(NCCO)c1ccc2c(c1)Cc1cc(S(=O)(=O)NCCO)ccc1-2,1.4,-2.4,0.0,-5.2,2.4,-1.9
CCOC(=O)c1[nH]c(C)c(C(=O)Nc2cc(OC)ccc2OC)c1C,0.2,0.3,34.6*,.,2.4,0.5
O=S(=O)(Nc1cccc2ccccc12)c1cccs1,-1.8,.,.,-2.6,10.2,1.8
O=C1c2ccccc2C(=O)c2[nH]c(=O)[nH]c21,5.8,35.2,-17.0,82.6*,3.1,-2.4
O=C(N[C@H]1CC[C@H](CCNS(=O)(=O)c2ccc(F)cc2)O[C@@H]1CO)c1cccc(F)c1,.,.,.,-2.0,.,.
CS(=O)(=O)C1=NSC2=NC(=O)/C(=C\c3ccc(OC(=O)c4ccco4)cc3)C(=N)N21,.,.,.,.,35.3*,.
CSc1ccc(NC(=O)Nc2ccc(C(=O)NCC(=O)O)cc2)cc1,-0.2,25.7,1.8,52.5*,-1.2,3.2
O=C1CN(C(=O)CSc2nc3cc(Cl)ccc3c(=O)n2Cc2ccccc2)c2ccccc2N1,-1.6,-0.7,-7.2,-0.1,3.1,-0.4
C[C@@H]1CN([C@H](C)CO)C(=O)c2cccc(NC(=O)Nc3ccc4c(c3)OCO4)c2O[C@H]1CN(C)C(=O)Nc1ccc(C(F)(F)F)cc1,.,.,.,4.9,.,.
C[C@@H]1CN([C@@H](C)CO)C(=O)c2cc(NS(=O)(=O)c3ccccc3)ccc2O[C@@H](C)CCCCO[C@@H]1CN(C)C(=O)Cc1ccccc1,.,.,.,0.4,.,.
CCc1ccc(N2C(=O)Nc3ccccc3C2(O)C(=O)N2CCN(c3ccccn3)CC2)cc1 (stereo unspecified),0.5,-1.4,37.6*,0.4,-3.5,1.1
O=C1CC(c2ccc(O)c(O)c2)Oc2c1ccc(O)c2O (stereo unspecified),-2.5,.,0.7,75.3*,0.7,96.7*
SMILES,Keap1-Nrf2 PPI,NSD2 HMT inh,N-glyco inh,CASP6 VEID inh,HDAC3 inhib,C-LANA FP
CN(C)CCCNC(=O)C[C@H]1C=C[C@@H](NC(=O)Cc2cccnc2)[C@@H](CO)O1,.,.,.,-6.5,.,.
CC1CCN(S(=O)(=O)c2ccc3c(c2)C(Cl)(Cl)C(=O)N3)CC1,.,40.9,8.4,69.1*,.,.
CCCN1C[C@H](C)[C@@H](OC)CN(C)C(=O)c2ccc(NS(=O)(=O)c3cn(C)cn3)cc2OC[C@H]1C,.,.,.,3.4,.,.
C[C@H]1CN([C@@H](C)CO)S(=O)(=O)c2ccc(C#Cc3cccc(F)c3)cc2O[C@@H]1CN(C)C(=O)NC1CCCCC1,.,.,.,0.0,.,.
CC(=O)NS(=O)(=O)c1ccc(NC(=O)/C=C/c2ccco2)cc1,4.3,36.3,-1.9,28.3,1.8,0.4
Cc1ccc2cc(N)ccc2n1,0.7,13.9,5.5,61.5*,.,0.3
O=C(NC1CCCCC1)C(c1ccnc2ccccc12)N1CCc2ccccc2C1 (stereo unspecified),.,.,2.4,76.2*,.,.
CCC(=O)NC1=C(Nc2ccc(N)cc2)C(=O)c2ccccc2C1=O,-0.7,12.5,-5.4,.,2.6,-1.4
CCc1cc(=O)[nH]c(-n2[nH]c(-c3ccccc3)cc2=O)n1,-1.9,-4.6,-2.5,1.9,6.8,0.0
NS(=O)(=O)c1cccc(NC(=O)c2ccc3nc[nH]c3c2)c1,-1.1,.,2.3,53.9*,-0.1,0.8
CCN1C(=O)N/C(=C/c2ccc(C)o2)C1=O,-4.4,6.8,-0.3,42.3*,1.8,2.1
C[C@H]1CN([C@@H](C)CO)C(=O)c2cc(NC(=O)Cc3ccccc3)ccc2O[C@@H]1CN(C)CC1CCCCC1,.,.,.,0.4,.,.
O=C(C[C@H]1CC[C@@H]2[C@H](COC[C@@H](O)CN2Cc2ccncc2)O1)NCc1ccccc1Cl,.,.,.,-2.0,.,.
O=C(N/N=C/c1ccc([N+](=O)[O-])o1)c1ccccc1NS(=O)(=O)c1cccs1,-1.5,.,2.1,39.6*,4.9,0.5

# Assay outcomes as filed in PubChem.
